# Reference: ChEMBL document CHEMBL3988442, “University of Dundee, Small-Polar-MMV Screening Library” (2021)
# Biological target: T1, Methionyl-tRNA synthetase, putative (Leishmania donovani (strain BPK282A1)) (UniProt E9BF75)
# T1 sequence (whole entry): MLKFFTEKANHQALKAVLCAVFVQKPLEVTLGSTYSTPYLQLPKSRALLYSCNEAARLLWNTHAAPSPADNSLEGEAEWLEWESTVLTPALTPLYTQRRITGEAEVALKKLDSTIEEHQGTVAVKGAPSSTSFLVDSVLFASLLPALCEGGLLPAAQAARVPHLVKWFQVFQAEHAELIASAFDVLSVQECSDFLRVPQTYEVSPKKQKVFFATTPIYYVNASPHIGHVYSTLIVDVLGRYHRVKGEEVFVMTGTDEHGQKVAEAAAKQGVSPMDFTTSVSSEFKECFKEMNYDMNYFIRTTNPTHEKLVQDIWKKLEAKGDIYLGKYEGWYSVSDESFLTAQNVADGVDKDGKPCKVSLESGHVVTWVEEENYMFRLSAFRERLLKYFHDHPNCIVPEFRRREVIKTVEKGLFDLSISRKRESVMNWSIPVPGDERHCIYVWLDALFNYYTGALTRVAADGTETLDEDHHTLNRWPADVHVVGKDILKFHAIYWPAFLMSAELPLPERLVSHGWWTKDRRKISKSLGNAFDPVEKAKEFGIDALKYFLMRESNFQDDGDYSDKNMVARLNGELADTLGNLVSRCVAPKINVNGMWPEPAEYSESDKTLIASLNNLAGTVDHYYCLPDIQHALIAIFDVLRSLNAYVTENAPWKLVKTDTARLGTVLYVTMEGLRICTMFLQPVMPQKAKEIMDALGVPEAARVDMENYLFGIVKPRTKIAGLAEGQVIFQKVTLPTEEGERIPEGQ
# Experiment: Leishmania donovani Methionine tRNA synthetase (LdMetRS):v7. Dose response assay
# Format: functional
# Design: conc 80 nM, time 150 minutes
smiles,measurement,setting,value
Cn1ncc2c(NC(CO)CO)nc(Nc3ccc(F)c(F)c3)nc21,PXC50,"BOTTOM 0.0, HILLSLOPE 0.771628136, MAX_EFFECT 78.30188679, TOP 92.57465731",4.94
same,PXC50,"BOTTOM 5.639474755, HILLSLOPE 1.325747432, MAX_EFFECT 80.3652968, TOP 81.67018871",4.98
same,PXC50,"BOTTOM 7.610636653, HILLSLOPE 1.121965033, MAX_EFFECT 79.69639469, TOP 86.15604804",4.98
NS(=O)(=O)c1cccnc1Nc1cccc(C(F)(F)F)c1,PXC50,MAX_EFFECT 8.810572687,< 4
same,PXC50,MAX_EFFECT 8.888888889,< 4
same,PXC50,MAX_EFFECT 15.90909091,< 4
Cn1ncc2c(NCC(C)(C)O)nc(Nc3ccc(F)c(F)c3)nc21,PXC50,"BOTTOM 2.756167144, HILLSLOPE 0.998486082, MAX_EFFECT 82.64150943, TOP 95.06215472",4.8
same,PXC50,"BOTTOM -1.483509386, HILLSLOPE 0.96789371, MAX_EFFECT 77.86259542, TOP 87.31089032",4.95
same,PXC50,"BOTTOM -2.002010489, HILLSLOPE 0.709003451, MAX_EFFECT 80.70175439, TOP 108.677252",4.69
Cn1ncc2c(NC3CCCCC3O)nc(Nc3ccc(F)c(F)c3)nc21 (stereo not given),PXC50,"BOTTOM -1.097292769, HILLSLOPE 1.183920675, MAX_EFFECT 57.48218527, TOP 58.96974935",5.31
same,PXC50,"BOTTOM -1.326166196, HILLSLOPE 1.398612708, MAX_EFFECT 60.37735849, TOP 61.95804926",5.4
same,PXC50,"BOTTOM -2.072986449, HILLSLOPE 1.170002512, MAX_EFFECT 60.08583691, TOP 62.14142479",5.35
COc1cnc(Nc2ccc(F)c(F)c2)nc1NCCO,PXC50,"BOTTOM 1.119092506, HILLSLOPE 0.867597172, MAX_EFFECT 78.41409692, TOP 85.56949583",5.21
same,PXC50,"BOTTOM 1.563075745, HILLSLOPE 0.960019265, MAX_EFFECT 80.27079304, TOP 89.78065845",4.95
same,PXC50,"BOTTOM 4.457946708, HILLSLOPE 0.924831459, MAX_EFFECT 80.78512397, TOP 87.63131575",5.14
CCc1cc(N[C@@H]2CC[C@@H](N)C2)n2nc(C)c(C)c2n1,PXC50,"BOTTOM 1.026617696, HILLSLOPE 1.297008069, MAX_EFFECT 52.85961872, TOP 100.0",4.01
same,PXC50,"BOTTOM 3.147594101, HILLSLOPE 1.2343555, MAX_EFFECT 68.05555556, TOP 100.0",4.22
same,PXC50,"BOTTOM 4.251586265, HILLSLOPE 1.063316163, MAX_EFFECT 53.69127517, TOP 100.0",4.06
OCCNc1ccnc(Nc2cccc(F)c2)n1,PXC50,MAX_EFFECT 29.67244701,< 4
same,PXC50,MAX_EFFECT 30.83700441,< 4
same,PXC50,MAX_EFFECT 32.02479339,< 4
CN(C)c1nc2c(c(N3CCc4ccccc4C3)n1)CCNC2,PXC50,"BOTTOM 4.386431105, HILLSLOPE 1.427859325, MAX_EFFECT 80.85808581, TOP 100.0",4.37
same,PXC50,"BOTTOM 4.719660638, HILLSLOPE 1.487233723, MAX_EFFECT 73.91304348, TOP 100.0",4.28
same,PXC50,"BOTTOM 4.739489756, HILLSLOPE 1.201717489, MAX_EFFECT 56.63082437, TOP 100.0",4.07
Cn1ncc2c(NCCO)nc(Nc3cccc(C(F)(F)F)c3)nc21,PXC50,MAX_EFFECT 33.39622642,< 4
same,PXC50,MAX_EFFECT 39.26940639,< 4
same,PXC50,MAX_EFFECT 40.60721063,< 4
Cc1cc(NCCO)nc(Nc2ccc(F)c(F)c2)n1,PXC50,"BOTTOM 2.753913498, HILLSLOPE 0.759187316, MAX_EFFECT 87.41092637, TOP 100.0",4.84
same,PXC50,"BOTTOM 8.051339334, HILLSLOPE 0.840494555, MAX_EFFECT 84.97854077, TOP 109.6160526",4.62
same,PXC50,"BOTTOM -3.669323527, HILLSLOPE 0.810726137, MAX_EFFECT 81.68224299, TOP 99.92002792",4.84
NS(=O)(=O)c1cccc(Nc2ncccc2S(N)(=O)=O)c1,PXC50,MAX_EFFECT 9.108159393,< 4
same,PXC50,MAX_EFFECT 16.73553719,< 4
same,PXC50,MAX_EFFECT 21.14537445,< 4
O=C1NCC(c2ccc(F)cc2)Cc2[nH]c(CCN3CCCC3)nc21 (stereo not given),PXC50,"BOTTOM 0.586623965, HILLSLOPE 0.960788857, MAX_EFFECT 61.0738255, TOP 100.0",4.15
same,PXC50,"BOTTOM 2.860481636, HILLSLOPE 1.198642369, MAX_EFFECT 65.27777778, TOP 100.0",4.21
same,PXC50,"BOTTOM -5.455719139, HILLSLOPE 0.971400426, MAX_EFFECT 59.44540728, TOP 100.0",4.18
Nc1cc2c(nn1)CCN(C(=O)c1csc(-c3cccs3)n1)C2,PXC50,MAX_EFFECT 19.04761905,< 4
same,PXC50,MAX_EFFECT 19.56521739,< 4
same,PXC50,MAX_EFFECT 20.14010508,< 4
CN(C)S(=O)(=O)c1cccnc1Nc1cccc(C(F)(F)F)c1,PXC50,MAX_EFFECT 3.964757709,< 4
same,PXC50,MAX_EFFECT 9.867172676,< 4
same,PXC50,MAX_EFFECT -2.272727273,< 4
Cc1cnn(CCNCc2c(C)nn(-c3ccccc3)c2C)c1,PXC50,MAX_EFFECT 6.52173913,< 4
same,PXC50,MAX_EFFECT 6.802721088,< 4
same,PXC50,MAX_EFFECT 12.78458844,< 4
COc1ccc(C)cc1CN1CCC(c2cc3ncccc3cn2)CC1,PXC50,"BOTTOM 4.302486836, HILLSLOPE 1.43779927, MAX_EFFECT 88.21490468, TOP 100.0",4.58
same,PXC50,"BOTTOM 8.282667515, HILLSLOPE 1.048150925, MAX_EFFECT 85.90604027, TOP 109.7015184",4.5
same,PXC50,"BOTTOM -10.94583239, HILLSLOPE 1.338598097, MAX_EFFECT 90.27777778, TOP 104.5409309",4.59
O=S(=O)(NCC1CC1)c1cccnc1Nc1cccc(C(F)(F)F)c1,PXC50,MAX_EFFECT 6.072106262,< 4
same,PXC50,MAX_EFFECT 13.21585903,< 4
same,PXC50,MAX_EFFECT 16.32231405,< 4
Cn1ncc2c(NCCc3nnn[nH]3)nc(Nc3ccc(F)c(F)c3)nc21,PXC50,"BOTTOM 6.583334695, HILLSLOPE 0.991501174, MAX_EFFECT 88.67924528, TOP 94.6320251",5.11
same,PXC50,"BOTTOM -5.664940327, HILLSLOPE 0.831663104, MAX_EFFECT 86.00508906, TOP 96.34066377",5.16
same,PXC50,"BOTTOM -7.167085921, HILLSLOPE 0.718342131, MAX_EFFECT 85.0877193, TOP 100.1570552",5.14
NC(=O)c1cc(Nc2ncccc2S(N)(=O)=O)cc(C(F)(F)F)c1,PXC50,MAX_EFFECT 8.583690987,< 4
same,PXC50,MAX_EFFECT 8.863198459,< 4
same,PXC50,MAX_EFFECT 9.501187648,< 4
CCC(C)NC(=O)c1ccc(-c2ccco2)[nH]c1=O (stereo not given),PXC50,MAX_EFFECT 4.72854641,< 4
same,PXC50,MAX_EFFECT 5.442176871,< 4
same,PXC50,MAX_EFFECT 7.971014493,< 4
